The values that follow come from PubChem BioAssay (Tox21).

Assay [1] in a line: Nuclear factor erythroid 2-related factor 2/antioxidant responsive element (Nrf2/ARE) small molecule agonists: qHTS cell viability counter screen in human keratinocytes (AID 1919968; active = well fitted curve in the direction sought with a large enough effect in the repeat runs; an effect the other way counts as inactive or inconclusive; note: nearly all actives have a fitted effect of over 55% in size; note: potency is the fitted concentration of half-maximal effect). In short, it runs like this:
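CellTiter-Fluor fluorescence, read 1 h after reagent, gave viability in the same wells as the ARE-luciferase assay. KeratinoSens cells (1,500/well) had 23 h compound exposure at 37 C/5% CO2 following 5 h plating.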
(Quantitative high-throughput screening tests each substance at several concentrations.)

A short description of assay [2]: Nuclear factor erythroid 2-related factor 2/antioxidant responsive element (Nrf2/ARE) small molecule agonists: luciferase reporter gene qHTS assay in human keratinocytes (AID 1919969). Note: nearly all actives have a fitted effect of over 35% in size. Note: potency is the fitted concentration of half-maximal effect.
In assay [3] the target is Gonadotropin-releasing hormone receptor (Homo sapiens) (UniProt P30968). Briefly: Human gonadotropin-releasing hormone receptor (GnRHR) small molecule agonists, calcium flux assay in GnRHR-HEK293 cells (AID 1920063). Note: nearly all actives have a fitted effect of over 35% in size. Note: potency is the fitted concentration of half-maximal effect. The method, boiled down:
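Agonist mode: compounds at 15 concentrations, in triplicate, went onto calcium dye-loaded GnRHR-HEK293 cells. Intracellular calcium was then followed as 480/540 nm fluorescence at 1 s intervals over 3 min.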
(Calcium flux is commonly read through the fluorescence of an indicator in the cells.)

Assay [4] concerns the target KiSS-1 receptor (Homo sapiens) (UniProt Q969F8). Briefly: Human kisspeptin (KISS1R) small molecule agonists, calcium flux assay in KISS1R-HEK293 cells (AID 1920064; active = well fitted curve in the direction sought with a large enough effect in the repeat runs; an effect the other way counts as inactive or inconclusive). The method, boiled down:
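Agonist mode: intracellular calcium rise tracked at 1 s intervals over 3 min (480/540 nm) immediately after compound addition to dye-loaded KISS1R-HEK293 stable cells. Each compound tested at 15 concentrations in triplicate.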

Assay [5] in a line: G protein-coupled receptor (GPCR) small molecule agonists, calcium flux assay: HEK293 wild type cell line counter screen (AID 1920065). The method, boiled down: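 Calcium flux counter screen: compound added in agonist mode at 15 concentrations in triplicate to dye-loaded parental HEK293 cells. Fluorescence (480/540) read kinetically for 3 min; ATP served as positive control.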

Assay [6] is described as follows: p53 small molecule agonists, cell-based qHTS assay with human liver microsomes: qHTS cell viability counter screen (AID 1963579). Note: nearly all actives have a fitted effect of over 45% in size. Note: potency is the fitted concentration of half-maximal effect. In short, it runs like this:
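HLM-supplemented (0.5 mg/mL final) and NADPH-supplemented (0.5 mg/mL final) p53RE-bla cultures, 4,000 cells per well, were dosed with compounds in DMSO for 16 h at 37 C; luminescent ATP detection (CellTiter-Glo, 30 min, room temperature) quantified surviving cells.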

Assay [7] is described as follows: p53 small molecule agonists, cell-based qHTS assay with rat liver microsomes: qHTS cell viability counter screen (AID 1963580). Note: nearly all actives have a fitted effect of over 45% in size. In short, it runs like this:
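Cytotoxicity counter screen: intracellular ATP measured by CellTiter-Glo luminescence in the same wells as the beta-lactamase reporter read, on HCT-116 p53RE-bla cells exposed 16 h at 37 C to compounds with rat liver microsomes and NADPH, each 0.5 mg/mL final.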

Assay [8] has as its target Muscarinic acetylcholine receptor M1 (Homo sapiens) (UniProt P11229). Briefly: Cholinergic receptor muscarinic 1 (CHRM1) small molecule antagonists, cell-based qHTS assay (AID 1963588). Note: nearly all actives have a fitted effect of over 40% in size. Note: potency is the fitted concentration of half-maximal effect. The method, boiled down: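 Compounds were tested at 15 concentrations in three independent runs. Dye-loaded CHRM1-CHO cells were exposed 5 min at room temperature before stimulation by acetylcholine added at 50nM. Intracellular calcium was read kinetically on FDSS for 3 min.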

Assay [9] shares this target. Briefly: Cholinergic receptor muscarinic 1 (CHRM1) small molecule agonists, cell-based qHTS assay (AID 1963589). Note: nearly all actives have a fitted effect of over 35% in size. In short, it runs like this:
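Agonist-mode calcium-flux screen: compounds at 15 concentrations, three independent runs, were pin-transferred onto dye-loaded human CHRM1-CHO cells. Fluorescence was then recorded kinetically every second over minutes.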

The target of assay [10] is Beta-2 adrenergic receptor (Homo sapiens) (UniProt P07550). Briefly: Adrenergic beta2 receptor (ADRB2) small molecule antagonists, cell-based qHTS assay (AID 1963592). Note: series mostly up to about 92 µM; nearly all actives have a fitted effect of over 50% in size. In short, it runs like this:
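Assay format: CHO-ADRB2 cells, 18-20hr seeding at 37C/5% CO2, then compound plus 1nM isoproterenol agonist mix for 0.5hr RT. Homogeneous time-resolved fluorescence cAMP detection after 1hr, expressed as 665/615 nm ratio.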

Assay [11] shares this target. Briefly: Adrenergic beta2 receptor (ADRB2) small molecule agonists, cell-based qHTS assay (AID 1963593).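 Note: CHO cells stably overexpressing human ADRB2.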 The method, boiled down:
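CHO cells stably over-expressing ADRB2 were plated overnight at 37C, then dosed with compounds plus a stimulation mix containing 100uM IBMX and 25uM Ro-20-1724 for 0.5hr at room temperature. cAMP was measured by HTRF competition, 1hr.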

The target in assay [12] is D(2) dopamine receptor (Homo sapiens) (UniProt P14416). Briefly: Dopamine D2 receptor (DRD2) small molecule antagonists, cell-based qHTS assay (AID 1963595; active = well fitted inhibition curve with a large enough effect in the signal ratio in the repeat runs, with a control signal flat; the % refers to the signal ratio; note: potency is the fitted concentration of half-maximal effect). The method, boiled down: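 Readout: HTRF cAMP, cAMP-d2 competing with cellular cAMP for anti-cAMP cryptate, read after 1 h. Cells: DRD2-HEK293. Conditions: 0.1 mM Ro20-1724, 12 nM quinpirole, 200 nM NKH477, 30 min RT.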
Chain of D(2) dopamine receptor (Homo sapiens) (P14416 whole entry, looked up): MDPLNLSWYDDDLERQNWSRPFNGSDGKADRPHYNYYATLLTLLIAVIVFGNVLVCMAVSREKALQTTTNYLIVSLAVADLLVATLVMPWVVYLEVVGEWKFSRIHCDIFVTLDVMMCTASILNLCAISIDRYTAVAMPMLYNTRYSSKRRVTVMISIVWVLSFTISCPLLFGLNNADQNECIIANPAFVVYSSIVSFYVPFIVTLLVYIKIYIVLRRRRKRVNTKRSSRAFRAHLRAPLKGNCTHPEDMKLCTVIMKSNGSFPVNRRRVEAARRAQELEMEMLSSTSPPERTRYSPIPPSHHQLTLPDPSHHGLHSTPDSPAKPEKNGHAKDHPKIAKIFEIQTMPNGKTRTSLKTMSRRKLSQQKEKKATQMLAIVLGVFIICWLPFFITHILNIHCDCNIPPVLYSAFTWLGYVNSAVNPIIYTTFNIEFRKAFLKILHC

For assay [13], the target named is 5-hydroxytryptamine receptor 2A (Homo sapiens) (UniProt P28223). Briefly: 5-hydroxytryptamine receptor 2A (HTR2A) small molecule agonists, cell-based qHTS assay (AID 1963587). Note: nearly all actives have a fitted effect of over 30% in size. In short, it runs like this:
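CHO cells stably expressing human HTR2A, plated 18 h, loaded with calcium dye 1 h at 37 C. Agonist mode: compounds added and intracellular calcium fluorescence recorded kinetically for 2 min at 1 sec intervals.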

Assay [14] is described as follows: cAMP Responsive Elements (CRE) small molecule antagonists, cell-based qHTS assay (AID 1963591; active = well fitted inhibition curve with a large enough effect in the signal ratio in the repeat runs, not every such curve was filed as active; the % refers to the signal ratio). In short, it runs like this:
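Antagonist mode: compounds are added alongside the adenylyl cyclase activator NKH477 (0.25 uM final) to CRE-bla HEK293T cells for 3 h. LiveBLAzer FRET substrate, 2 h at room temperature, reports bla expression.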

The target in assay [15] is D(2) dopamine receptor (Homo sapiens) (UniProt P14416). Briefly: Dopamine D2 receptor (DRD2) small molecule agonists, cell-based qHTS assay (AID 1963594). Note: nearly all actives have a fitted effect of over 35% in size. The method, boiled down: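 HEK293 cells stably expressing human DRD2, pre-treated with PDE inhibitor Ro20-1724 (0.1 mM final) and compound 10 min at room temperature, then stimulated with NKH477 (200nM […]) for 30 min. cAMP read by HTRF (665/620 nm).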

Assay [16] can be described thus: p53 small molecule agonists, cell-based qHTS assay: qHTS cell viability counter screen (AID 1963581). Note: nearly all actives have a fitted effect of over 45% in size. In short, it runs like this:
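Counter screen read by CellTiter-Glo luminescence (ATP content, 30 min at room temperature), run in the same wells as the beta-lactamase reporter read. HCT-116 p53RE-bla cells saw compounds for 16 h at 37 C.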

Assay [17] addresses 5-hydroxytryptamine receptor 2A (Homo sapiens) (UniProt P28223). Briefly: 5-hydroxytryptamine receptor 2A (HTR2A) small molecule antagonists, cell-based qHTS assay (AID 1963586). Note: nearly all actives have a fitted effect of over 45% in size. In short, it runs like this: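 CHO cells stably expressing human HTR2A were plated for 18 h at 37 C, then loaded with calcium dye for 1 h. Compounds were preincubated 5 min at room temperature before DOI (4 nM solution) was added. Kinetic fluorescence was read for 3 min.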

The nature of assay [18]: p53 small molecule agonists, cell-based qHTS assay with human liver microsomes (AID 1963577).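 Note: p53 response element beta-lactamase reporter cells with liver microsomes plus NADPH.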 The method, boiled down:
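Reporter activation was measured by LiveBLAzer fluorescence intensity in p53RE-bla cells, which had been exposed to compounds for 16 h at 37 C alongside 0.5 mg/mL human liver microsomes and 0.5 mg/mL NADPH (final concentrations).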

Assay [19] can be described thus: p53 small molecule agonists, cell-based qHTS assay (AID 1963582; active = well fitted activation curve with a large enough effect in the signal ratio in the repeat runs, not every such curve was filed as active; the % refers to the signal ratio). In short, it runs like this:
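Read-out is beta-lactamase FRET fluorescence after 2 h at room temperature with LiveBLAzer B/G substrate. p53 response element-bla cells were treated 16 h at 37 C with compounds in DMSO, added 5 h after seeding.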

Assay [20] can be described thus: cAMP Responsive Elements (CRE) small molecule agonists, cell-based qHTS assay (AID 1963590). In short, it runs like this: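 Agonist mode: compound added to CRE-bla HEK 293T cells (2,000/well, 18 h after plating) for 3 h at 37 C/5% CO2. Reporter activity detected via FRET beta-lactamase substrate, 2 h room-temperature loading.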

“And” between values parts separate entries of the source, which are not always exact repeats. Identical values can stand only once. Results filed as inconclusive are left out. A structure can be active in one record and inactive in another. The source made the active and inactive calls. Unless noted, calls come from the whole dose curve.

Chain of Beta-2 adrenergic receptor (Homo sapiens) (P07550 whole entry, looked up): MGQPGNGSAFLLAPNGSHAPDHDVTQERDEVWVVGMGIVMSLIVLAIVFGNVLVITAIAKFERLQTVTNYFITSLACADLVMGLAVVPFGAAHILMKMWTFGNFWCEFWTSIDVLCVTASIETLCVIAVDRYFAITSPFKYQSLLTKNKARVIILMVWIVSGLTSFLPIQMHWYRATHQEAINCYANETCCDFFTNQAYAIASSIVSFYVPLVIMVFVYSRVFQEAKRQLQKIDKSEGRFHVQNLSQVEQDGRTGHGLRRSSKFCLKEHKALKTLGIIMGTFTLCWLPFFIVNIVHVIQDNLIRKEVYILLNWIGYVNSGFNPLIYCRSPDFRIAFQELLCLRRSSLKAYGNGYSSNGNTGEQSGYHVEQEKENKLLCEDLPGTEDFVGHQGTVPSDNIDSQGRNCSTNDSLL
Chain of Muscarinic acetylcholine receptor M1 (Homo sapiens) (P11229 whole entry, looked up): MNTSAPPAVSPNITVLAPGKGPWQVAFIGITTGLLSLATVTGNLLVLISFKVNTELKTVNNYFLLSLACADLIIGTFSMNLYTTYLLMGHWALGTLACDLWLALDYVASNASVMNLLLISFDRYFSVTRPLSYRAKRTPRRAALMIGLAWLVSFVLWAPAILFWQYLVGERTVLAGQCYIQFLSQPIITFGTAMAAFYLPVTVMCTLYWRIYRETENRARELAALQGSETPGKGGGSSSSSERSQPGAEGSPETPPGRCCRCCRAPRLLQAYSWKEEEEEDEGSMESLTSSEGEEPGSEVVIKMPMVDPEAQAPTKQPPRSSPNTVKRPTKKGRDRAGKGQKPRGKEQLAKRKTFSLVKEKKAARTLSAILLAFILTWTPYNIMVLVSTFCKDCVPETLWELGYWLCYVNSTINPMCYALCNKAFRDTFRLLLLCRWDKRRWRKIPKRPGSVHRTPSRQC
Chain of KiSS-1 receptor (Homo sapiens) (Q969F8 whole entry, looked up): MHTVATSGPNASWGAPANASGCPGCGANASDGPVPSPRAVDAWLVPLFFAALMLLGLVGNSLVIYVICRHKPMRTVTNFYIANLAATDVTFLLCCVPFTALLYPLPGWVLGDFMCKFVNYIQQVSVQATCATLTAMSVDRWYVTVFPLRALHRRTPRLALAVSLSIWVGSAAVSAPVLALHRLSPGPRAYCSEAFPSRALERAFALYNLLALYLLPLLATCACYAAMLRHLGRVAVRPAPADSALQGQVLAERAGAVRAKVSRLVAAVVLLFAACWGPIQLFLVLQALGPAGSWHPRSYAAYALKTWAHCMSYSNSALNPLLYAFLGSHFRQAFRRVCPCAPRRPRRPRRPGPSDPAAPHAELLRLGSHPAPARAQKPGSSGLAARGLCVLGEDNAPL
Chain of 5-hydroxytryptamine receptor 2A (Homo sapiens) (P28223 whole entry, looked up): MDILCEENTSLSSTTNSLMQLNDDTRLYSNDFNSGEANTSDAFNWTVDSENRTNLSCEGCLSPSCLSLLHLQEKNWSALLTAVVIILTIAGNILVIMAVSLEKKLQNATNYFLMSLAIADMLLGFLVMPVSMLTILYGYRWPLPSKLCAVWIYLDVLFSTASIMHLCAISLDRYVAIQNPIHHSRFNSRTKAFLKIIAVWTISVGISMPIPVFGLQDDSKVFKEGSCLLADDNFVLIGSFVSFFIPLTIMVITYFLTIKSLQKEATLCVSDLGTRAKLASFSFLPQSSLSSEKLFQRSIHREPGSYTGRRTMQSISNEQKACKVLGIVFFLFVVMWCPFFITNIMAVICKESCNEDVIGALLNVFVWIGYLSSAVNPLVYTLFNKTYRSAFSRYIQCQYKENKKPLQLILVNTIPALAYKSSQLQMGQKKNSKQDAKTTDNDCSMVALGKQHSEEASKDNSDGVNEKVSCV
Chain of Gonadotropin-releasing hormone receptor (Homo sapiens) (P30968 whole entry, looked up): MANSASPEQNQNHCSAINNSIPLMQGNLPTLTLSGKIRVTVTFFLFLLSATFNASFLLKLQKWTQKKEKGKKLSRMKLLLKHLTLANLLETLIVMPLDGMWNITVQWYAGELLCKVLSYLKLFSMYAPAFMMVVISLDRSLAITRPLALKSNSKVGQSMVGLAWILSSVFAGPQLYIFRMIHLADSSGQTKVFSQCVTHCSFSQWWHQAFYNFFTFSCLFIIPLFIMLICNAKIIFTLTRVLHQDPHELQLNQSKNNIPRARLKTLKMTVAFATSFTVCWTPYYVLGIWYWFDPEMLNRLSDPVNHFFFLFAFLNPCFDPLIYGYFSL

On to `Cc1cc(OCCOCC[N+](C)(C)Cc2ccccc2)ccc1C(C)(C)CC(C)(C)C`, for which the Potency in assay [1] is 21.6 µM (active) and 7.5 µM (active); in [3], 38.7 µM (active); in assay [6], 36.1 µM (active) and inactive; in assay [8], 2.96 µM (active) and 2.59 µM (active); in assay [12], 38.3 µM (active). The Potency entry in [2], in assay [4], in [5], in assay [7], in assay [9] and in assay [10] was “inactive” each time. Further, the Potency result in assay [11] is “inactive”.
With `CC1COc2ccccc2N1C(=O)C(Cl)Cl` (centres undefined), the Potency result in assay [1], in [3], in assay [4], in [5], in [6] and in assay [7] was “inactive” each time. Besides, the Potency result in [13], in assay [8], in assay [9], in [14], in assay [10] and in assay [11] was “inactive” throughout. Also, the Potency entry in assay [15] and in [12] was “inactive” throughout. Also, the Potency in assay [2] is 21.6 µM (active).
As to `CCN(CC)c1ccc(C(=O)c2ccccc2C(=O)O)c(O)c1`, the Potency entry in assay [1], in [2], in assay [3], in [4], in assay [5] and in assay [6] was “inactive” throughout. For the same molecule, the Potency entry in assay [16], in assay [17], in [13], in assay [8], in assay [9] and in assay [15] was “inactive” throughout. In addition, in [12], the Potency result is “inactive”.
As to `O=C(O)c1ccc(CO)o1`, the Potency entry in assay [1], in assay [2], in [3], in assay [4], in assay [18] and in assay [6] was “inactive” in each case. Further, the Potency entry in [7], in assay [16], in [19], in [17], in [13] and in assay [8] was “inactive” throughout. Also, the Potency entry in assay [9], in [20], in assay [14], in [10], in assay [11] and in [15] was “inactive” throughout. In assay [12], the Potency entry is “inactive”.
In the case of `Cc1cccnc1`, the Potency entry in assay [1], in assay [2], in assay [3], in assay [4], in [5] and in assay [6] was “inactive” throughout. Moreover, the Potency result in [7], in assay [17], in assay [13], in [8], in [9] and in assay [14] was “inactive” each time. For the same molecule, the Potency entry in [10], in [11] and in [12] was “inactive” each time.
Turning to `CCOC(=O)c1ccc(C)cc1`, the Potency entry in assay [1], in assay [2], in assay [3], in [4], in [18] and in [6] was “inactive” throughout. Further, the Potency entry in assay [7], in [16], in assay [19], in assay [17], in assay [13] and in assay [8] was “inactive” in each case. Also, the Potency entry in assay [9], in assay [20], in assay [14], in assay [10] and in assay [11] was “inactive” in each case.
`CN=C(NC#N)NCCSCc1nc[nH]c1C`: the Potency result in assay [1], in [2], in [3], in [4], in assay [5] and in assay [6] was “inactive” in each case. Further, the Potency result in [7], in assay [20], in assay [14], in assay [10], in [15] and in assay [12] was “inactive” throughout.
Regarding `CN(Cc1cnc2nc(N)nc(N)c2n1)c1ccc(C(=O)N[C@@H](CCC(=O)O)C(=O)O)cc1`, the Potency result in [1], in [2], in assay [3], in assay [4], in assay [5] and in [7] was “inactive” in each case. The Potency entry in [20], in assay [14], in assay [11], in [15] and in [12] was “inactive” throughout.
